The source holds several records for some structures; these can differ, active in one and inactive in another. Active and inactive are the calls of the source. The rule behind the calls is not given here.

The conditions of this test: Ebola virus entry assay, reporter ratio channel; AC50: Channel type: primary unless noted; outcome: Channel type: primary unless noted.
In the case of `CC/C(=C(\c1ccccc1)c1ccc(OCCN(C)C)cc1)c1ccccc1`, the AC50 is 1.12 µM (active) and the outcome was “inactive [Channel type: confirmation]”. Regarding `CCCCc1oc2ccccc2c1C(=O)c1cc(I)c(OCCN(CC)CC)c(I)c1`, the AC50 is 2.82 µM (active).

Take `O=C1NCN(c2ccccc2)C12CCN(CC1COc3ccccc3O1)CC2` (configuration not stated): the result was inactive. For the molecule `COc1cc2ncnc(Nc3ccc(F)c(Cl)c3)c2cc1OCCCN1CCOCC1`, the AC50 was 2.51 µM (active). For `CC(=O)O[C@]1(C(C)=O)CC[C@H]2[C@@H]3C=C(Cl)C4=CC(=O)[C@@H]5C[C@@H]5[C@]4(C)[C@H]3CC[C@@]21C`, the AC50 was 3.55 µM (active). `CCC1(C2=NCCN2)Cc2ccccc2O1` (configuration not stated): the result was inactive. As to `CN1C(=S)CN=C(c2ccccc2)c2cc(Cl)ccc21`, the outcome was inactive. On the same count and under the same terms, the value for `CCCNCC(O)COc1ccccc1C(=O)CCc1ccccc1` (configuration not stated) was “inactive [Channel type: confirmation]”.

Regarding `CN1CCN(C2=Nc3cc(Cl)ccc3Nc3ccccc32)CC1`, the AC50 was 14.1 µM (active). Same read-out and setting: the figure for `Cc1cc(OCCOCC[N+](C)(C)Cc2ccccc2)ccc1C(C)(C)CC(C)(C)C` is 3.98 µM (active). On to `CCCCCCCCCCCCCC[N+](C)(C)Cc1ccccc1`, for which the AC50 is 25.1 µM (active). Turning to `COC(=O)Nc1nc2ccc(C(=O)c3cccs3)cc2[nH]1`, the AC50 was 0.708 µM (active) and the outcome was “inactive [Channel type: confirmation]”.

As to `CCCCCCCCCCCCCCCC[N+](C)(C)CC`, the AC50 was 11.2 µM (active). Take `CN1CC[C@H](c2c(O)cc(O)c3c(=O)cc(-c4ccccc4Cl)oc23)[C@H](O)C1`: the outcome was inactive. In the case of `COC(=O)Nc1nc2ccc(C(=O)c3ccccc3)cc2[nH]1`, the AC50 is 1.26 µM (active).

(Values after PubChem BioAssay (NCATS).)
